Assay outcomes: PubChem BioAssay, National Center for Advancing Translational Sciences (NCATS)
Hits are enriched below; roughly 3% of the tested compounds scored in any of these assays.
12-LOX inh = Primary qHTS assay for inhibitors of human arachidonate 12S-lipoxygenase (ALOX12): Round 2. Polyunsaturated fatty acid lipoxygenase ALOX12 (Homo sapiens), P18054. purified 12hLO, xylenol orange hydroperoxide absorbance. Potency, µM (highest dose often 108 µM), without a hit: at the highest dose activity change, negative = inhibition, usual class: inhibitors. 580,000 tested, 1.1% active; active = well fitted inhibition curve with a large enough effect; inconclusive = small, poorly fitted or top-dose-only effect, or another doubt; inactive = no such curve, though single readings can be large or run the other way; also: potency is read from the fitted curve at half-maximal effect; % is scaled to controls: 0 for no effect and ±100 for the full control effect
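Purified human 12hLO at 150 nM in 25 mM Hepes, 0.01% Triton X-100, pH 7.0, preincubated 15 min at room temperature with compound. Reaction started with 40 uM arachidonic acid, 30 min at room temperature. Hydroperoxide measured by Fe-xylenol orange, 573/405 nm absorbance ratio.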
KCNH2 WT inh = qHTS for Inhibitors of KCHN2 3.1: Wildtype qHTS; Voltage-gated inwardly rectifying potassium channel KCNH2 (Homo sapiens), Q12809; U2OS, BacMam KCNH2, thallium flux FluxOr; stronger effect = lower value; AID 720551, 2013; 340,000 tested, 0.37% active; activity change, % at 1.84 µM;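 active = maximum activity change below -70%; inconclusive = maximum activity change between -70% and -50%; inactive = maximum activity change above -50%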; also: % is scaled to controls: 0 for no effect and ±100 for the full control effect
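U2OS cells transduced with wild-type KCNH2 virus are loaded with FluxOr dye for 45 min, and thallium flux is measured in kinetic reads before and after stimulation buffer. Rate constants are normalized to DMSO controls.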
Chronic BCR inh = qHTS Assay to Find Inhibitors of Chronic Active B-Cell Receptor Signaling; ABC-DLBCL IkBa-CBG/CBR reporter, luminescence ratio, 4 h; Potency, µM (titrated, usually from 46.1 µM), without a hit: at the top dose activity change, negative = inhibition, hits mostly inhibitors; 340,000 tested, 0.05% active; AID 493014, 2011; active = well fitted inhibition curve with a large enough effect in the signal ratio, with a control signal flat, not every such curve was filed as active; inconclusive = small, poorly fitted or top-dose-only effect, or effect the other way, or a change in a side signal; the % refers to the signal ratio;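 also: potency is read from the fitted curve at half-maximal effect; plate controls were basal doxycycline-induced cells for no effect and cells given 10 µM MG132 for full effect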
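Cell line TMD8 (human ABC DLBCL), stably expressing tet-inducible CBG68-IkBa fusion and CBR; IMDM/0.5% FBS; cpd up to 46 uM; dox induction, 4 h, 37C/5% CO2; dual luminescence; green/red ratio; MG132 control.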
KCNH2 3.1 block = qHTS for Inhibitors of KCHN2 3.1: Mutant qHTS | Potassium voltage-gated channel subfamily H member 2, brain isoform KCNH2 3.1 (human) | U2OS KCNH2 3.1, thallium flux FluxOr; stronger effect = lower value | activity change, % (tested at about 1.8 µM) | 340,000 tested, 0.95% active;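 active = maximum activity change below -70%; inconclusive = maximum activity change from -70% to -50%; inactive = maximum activity change above -50%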;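 also: thallium influx rate constant from kinetic fluorescence after stimulation buffer; % is scaled to controls: 0 for no effect and ±100 for the full control effect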
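Measured as rate of thallium-driven FluxOr signal in transduced U2OS cells carrying the 3.1 channel, read kinetically for 2 min upon stimulation; values are rate constants scaled to DMSO control wells.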
ClpP mod = qHTS Assay for Activators of ClpP. ATP-dependent Clp protease proteolytic subunit (Bacillus subtilis (strain 168)), P80244. purified B. subtilis ClpP, FRET peptide cleavage, 20 min. Potency, µM (titrated, usually from 57.5 µM), inactives show at the highest dose activity change, negative = active. 340,000 tested, 1.9% active; active = well fitted falling curve with a large enough effect; inconclusive = small, poorly fitted or top-dose-only effect; inactive = no such curve, though single readings can be large or run the other way; also: potency is read from the fitted curve at half-maximal effect; the source files actives as falling curves though it sought activators and does not explain the sign; nearly all actives have a fitted effect of over 65% in size
Target sequence (P80244 whole entry, looked up): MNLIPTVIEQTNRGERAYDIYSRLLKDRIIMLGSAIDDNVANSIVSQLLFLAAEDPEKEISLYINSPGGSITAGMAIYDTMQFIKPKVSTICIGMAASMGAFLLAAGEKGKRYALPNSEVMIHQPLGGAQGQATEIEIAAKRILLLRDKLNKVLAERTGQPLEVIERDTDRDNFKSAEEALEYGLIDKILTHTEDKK
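Purified B. subtilis ClpP, 10 microg/mL final in Tris/HCl pH8 with KCl, BSA, glycerol and Tween-20, cleaved an Abz/nitrotyrosine-quenched decapeptide. Fluorescence (ex 320, em 430) was read at 0 and 20 min at room temperature. Delta was normalized to 5.8 microM ADEP and DMSO/no-enzyme controls.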
LDHA block = qHTS assay for inhibitors of human lactate dehydrogenase; purified LDHA, NADH/diaphorase-resazurin fluorescence; stronger effect = lower value; L-lactate dehydrogenase A chain (Homo sapiens), P00338; activity change, % (values are at about 110 or 230 µM); 480,000 tested, 0.15% active; in the data active = activity change below about -30%; inconclusive = mostly about -25% to -30%;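 also: plate controls were DMSO wells for no effect and wells without enzyme for full effect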
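Enzyme activity of human lactate dehydrogenase 5 (2 nM; 0.06 mM NADH, 0.2 mM pyruvate, 5 min, RT) is measured via a resazurin/diaphorase fluorescence readout of residual NADH.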
The depositor's hits bear a star; i = inactive; ? = inconclusive; . = no result given; ! = a repeat was not active; [ ] = remark or other dose.

SMILES	12-LOX inh	KCNH2 WT inh	Chronic BCR inh	KCNH2 3.1 block	ClpP mod	LDHA block
COCCCNC(=O)c1ccc2nc3ccccc3c(=O)n2c1	14.5%	-20.1	?	-0.5	15.8µM*	7.6
NC(=S)Nc1ccc(S(=O)(=O)c2ccc(NC(N)=S)cc2)cc1	39.8µM*	-0.2	-2.0%	0.2	0.8%	-7.4
Cc1nn(C(=O)C2CCCN2S(=O)(=O)c2ccc(F)cc2)c(C)c1Sc1ccccc1 (stereo not given)	6.2%	.	.	.	.	-34.4*
CCc1noc(-c2cn(C3CCN(C(=O)c4cccc(C)c4)CC3)nn2)n1	22.8%	.	.	.	.	.
CCOC(=O)c1ccc(NC(=O)CCS(=O)(=O)c2ccc(Br)s2)cc1	11.9%	-2.5	20.6%	-2.8	31.6µM*	-2.6
CCCc1ccc(C(=O)COC(=O)c2ccc3ccccc3c2)cc1	-0.7%	.	.	.	.	1.9
CC1(OC(=O)c2cccs2)C(=O)C=C2C=C(C3CC3)OC=C2C1=O (stereo not given)	?	3.8	.	6.5	-0.7%	9.1
Cc1cccc(OCC(=O)N2CCN(C(=O)CCC3CCCC3)CC2)c1	-0.7%	3.8	6.7%	13.9	-0.9%	0.1
CCCCn1c(NS(=O)(=O)c2ccccc2)c(S(=O)(=O)c2ccc(C)cc2)c2nc3ccccc3nc21	?	-13.3	0.5%	-3.2	15.8µM*	13.7
O=C1/C(=C/c2ccc(-c3ccc(F)cc3)o2)Cc2ccccc21	17.8µM*	.	.	.	.	-0.4
Cc1nn(C)c(C(=O)N/N=C/c2cccc3ccccc23)c1Cl	33.6%	7.5	-7.9%	-2.4	14.1µM*	-5.3
FC(F)(F)CN1C2CCC1CN(c1nccc(Nc3ccccc3Cl)n1)C2	8.0%[6.33 µM]	.	.	.	.	.
COc1ccc(OC)c(C2CC(=O)N3CN(c4cccc(Cl)c4C)CSC3=C2C#N)c1 (stereo not given)	11.2µM*	5.6	?	-1.5	-4.8%	-2.7
Cc1ccc(S(=O)(=O)c2nnn3c2nc(NCc2ccc4c(c2)OCO4)c2sccc23)cc1C	-22.0%	.	.	.	20µM*	0.5
O=C(O)c1ccc(C#Cc2ccccc2)cc1	-10.1%	.	.	.	.	12.2
CC1=C[C@@H](CNC(=O)CC(C)(C)CC(=O)O)[C@H](C(C)C)C[C@H]1Cc1nc2ccc(C)cc2[nH]1	24.4%	.	.	.	.	.
CC(C)C(NC(=O)c1cnn(C)c1)c1ccc(F)cc1 (stereo not given)	26.3%	.	.	.	.	2.2
Cc1ccc(N(C(=O)CNC(=O)c2ccco2)C(C(=O)NC2CCCC2)c2cccnc2)cc1C (stereo not given)	0.0%	-188.9*	-12.6%	3.4	0.8%	-2.0
O=C(c1c(F)cccc1Cl)N1CCC2(CC1)OCCN2S(=O)(=O)c1ccccc1	-60.9%	.	.	.	.	11.0
O=C(O)c1ccc(/C=C/C(=O)c2ccco2)cc1	-25.8%	.	.	.	.	2.7
CCOC(=O)c1cc(-c2ccc(OC)cc2)nc2ccccc12	?	.	.	.	.	3.2
CCOC(=O)c1sc2nc(CC(=O)OC)nc(Nc3ccc(Cl)cc3)c2c1C	0.3%	.	.	.	.	0.6
N#C/C(=C\c1ccc(-c2ccccc2)o1)c1ccccc1	-34.7%	.	.	.	.	3.0
O=[N+]([O-])c1ccccc1C=NNc1ccccc1	20µM*	-1.2	.	-0.5	.	0.9
Cc1ccc(OCC(=O)Nc2cccc(-c3nc4cc(C)ccc4o3)c2)cc1	?	.	.	.	.	4.3
SMILES	12-LOX inh	KCNH2 WT inh	Chronic BCR inh	KCNH2 3.1 block	ClpP mod	LDHA block
Cc1ccc(-c2cc(C(F)F)nc(N3CCC(C)CC3)n2)cc1	14.3%	-3.8	0.7%	1.8	25.1µM*	2.6
Cc1cc(CNC(=O)C2CCC(=O)N(CCc3cccc(F)c3)C2)nn1C (stereo not given)	3.0%	-5.2	0.2%	2.7	0.7%	1.7
Cc1ccc(CN2C(=O)COC[C@H]2C(=O)NCc2cccc(F)c2)cc1	26.4%	.	.	.	.	.
CCCCNC(=S)Nc1ccc(Cl)cc1Cl	?	.	.	.	.	-0.3
Clc1ccc(CNCc2ccccc2Cn2cncn2)c(Cl)c1	44.7µM*	.	.	.	.	-9.6
CCCCCCC(=O)Nc1c2c(nc3ccccc13)N(C)CC2	22.7%	-101.3*	.	-95.5*	28.2µM*	-6.6
O=C(CC1CCCCC1)N1CC(c2nnc(-c3ccncc3)o2)C2(CCOCC2)C1 (stereo not given)	-2.9%	.	.	.	.	.
Cc1ccccc1-c1nc(NCc2cccnc2)c2ccccc2n1	28.2µM*	.	.	.	.	.
CC1(C)CC(=O)C2=C(C1)OC(N)=C(C#N)C2c1ccc(Br)o1 (stereo not given)	?	.	.	.	.	-0.8
C/C(=N/NC(=S)Nc1cccc(C)c1)c1cccc([N+](=O)[O-])c1	39.8µM*	-11.7	?	-39.8	0.6%	-7.5
CCOC(=O)Cn1nc(/C=C/c2ccccc2)ccc1=O	15.3%	-29.1	?	-24.8	?	-8.4
CC(C)N1C(=O)C2(CCCCC2)C1C(=O)NCCCN1CCCc2ccccc21 (stereo not given)	410.7%	.	.	.	.	.
Cc1ccc(OCC(=O)NCCC2CCN(C(=O)Nc3ccc(F)cc3)CC2)cc1	-11.6%	.	.	.	.	.
CN(C)Cc1ccccc1CNC(=O)CCc1nc2ccccc2s1	-3.1%	.	.	.	.	2.7
CCCNS(=O)(=O)c1cccc(C(=O)OCc2cc(=O)oc3cc(OC)ccc23)c1	-12.8%	-0.2	12.6µM*	-3.9	.	-2.9
Cn1c(=O)c(Cc2ccccc2)c(O)c2ccccc21	8.7%	20.3	?	-12.0	25.1µM*	-7.8
O=C(C1CC=CC1)N1CCC(N2C(=O)C(OCC3CC3)C23CCCCC3)CC1 (stereo not given)	41.1%	.	.	.	.	.
S=c1[nH]nc(Cc2ccccc2)n1Cc1ccco1	35.5µM*	5.7	3.9%	17.3	1.7%	3.5
COc1ccc(OC)c(C2CC(=O)N3CN(c4cccc(Cl)c4)CSC3=C2C#N)c1 (stereo not given)	?	-5.6	0.3%	5.4	2.7%	3.0
CNc1ccccc1C(=O)OCC(=O)Nc1ccc2c(c1)OCO2	-4.2%	5.3	?	-5.4	28.2µM*	1.4
